# Where “and” joins values, the source holds several entries; their conditions need not be identical. Identical values can stand only once. Some structures have more than one record in an assay (separate samples or runs), and their calls can disagree. Calls of active or inactive are those of the source. Rule as the data show it, unless noted: active = inhibition above about 80%; inactive = the rest.
# Tests used:
# [1] = molecular target: NAD(+) hydrolase SARM1 (Homo sapiens) (UniProt Q6SZW1); experiment: blocking NAD cleavage by SARM1 SAM-TIR – cell lysate, NAD-Glo luminescence (AID 1508614;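 active = compound whose remaining NAD level is above about 45 nM, limit read from the data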;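 also: higher remaining NAD means stronger inhibition of SARM1 NADase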); conditions: SAM-TIR HEK293T lysate NADase, at 1 µM, stronger effect = higher value
# Chain of NAD(+) hydrolase SARM1 (Homo sapiens) (Q6SZW1 whole entry, looked up): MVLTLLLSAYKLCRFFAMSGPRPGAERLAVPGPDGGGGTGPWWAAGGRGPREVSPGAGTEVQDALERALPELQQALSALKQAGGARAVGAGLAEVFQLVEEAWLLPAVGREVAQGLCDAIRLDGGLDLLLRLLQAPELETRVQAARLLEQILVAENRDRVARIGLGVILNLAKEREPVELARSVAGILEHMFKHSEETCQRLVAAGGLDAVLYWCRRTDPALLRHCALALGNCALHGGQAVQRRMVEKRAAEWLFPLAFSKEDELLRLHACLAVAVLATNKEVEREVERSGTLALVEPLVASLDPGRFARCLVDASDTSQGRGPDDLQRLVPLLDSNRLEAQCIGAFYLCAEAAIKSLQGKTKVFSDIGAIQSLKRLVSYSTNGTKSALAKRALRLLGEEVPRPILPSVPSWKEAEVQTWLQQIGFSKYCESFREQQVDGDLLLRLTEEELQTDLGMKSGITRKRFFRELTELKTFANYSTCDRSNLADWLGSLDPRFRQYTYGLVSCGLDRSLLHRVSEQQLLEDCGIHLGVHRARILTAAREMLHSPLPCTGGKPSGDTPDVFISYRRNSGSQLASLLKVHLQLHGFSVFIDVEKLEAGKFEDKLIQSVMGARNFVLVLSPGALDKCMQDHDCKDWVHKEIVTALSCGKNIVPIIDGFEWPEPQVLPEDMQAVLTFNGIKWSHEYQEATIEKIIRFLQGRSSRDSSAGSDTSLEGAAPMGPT
# [2] = galactose survival enhancers in mitochondrial complex I cybrids – cell-based, galactose medium, ATP luminescence, primary screen (AID 1645843;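 active = z-score of at least 1.8 in each of two replicates, scored against plate mean and spread of sample wells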;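 also: positive z means more ATP and so rescue of galactose-driven cybrid death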); conditions: complex I mutant cybrid cells, 72 h, stronger effect = higher value
# [3] = molecular target: Mitogen-activated protein kinase 7 (Homo sapiens) (UniProt Q13164); experiment: Gal4-ERK5 driven luciferase induction – cell-based, HTS, primary screen (AID 1508626;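 active = luciferase signal above three times the same-plate solvent-only control wells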;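 also: luciferase driven by Gal4-ERK5 fusion binding five Gal4 sites before minimal TATA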); conditions: HeLa Gal4-ERK5 transactivation, 18 h, at 5 µM, stronger effect = higher value
# Chain of Mitogen-activated protein kinase 7 (Homo sapiens) (Q13164 whole entry, looked up, the tested form may be a part): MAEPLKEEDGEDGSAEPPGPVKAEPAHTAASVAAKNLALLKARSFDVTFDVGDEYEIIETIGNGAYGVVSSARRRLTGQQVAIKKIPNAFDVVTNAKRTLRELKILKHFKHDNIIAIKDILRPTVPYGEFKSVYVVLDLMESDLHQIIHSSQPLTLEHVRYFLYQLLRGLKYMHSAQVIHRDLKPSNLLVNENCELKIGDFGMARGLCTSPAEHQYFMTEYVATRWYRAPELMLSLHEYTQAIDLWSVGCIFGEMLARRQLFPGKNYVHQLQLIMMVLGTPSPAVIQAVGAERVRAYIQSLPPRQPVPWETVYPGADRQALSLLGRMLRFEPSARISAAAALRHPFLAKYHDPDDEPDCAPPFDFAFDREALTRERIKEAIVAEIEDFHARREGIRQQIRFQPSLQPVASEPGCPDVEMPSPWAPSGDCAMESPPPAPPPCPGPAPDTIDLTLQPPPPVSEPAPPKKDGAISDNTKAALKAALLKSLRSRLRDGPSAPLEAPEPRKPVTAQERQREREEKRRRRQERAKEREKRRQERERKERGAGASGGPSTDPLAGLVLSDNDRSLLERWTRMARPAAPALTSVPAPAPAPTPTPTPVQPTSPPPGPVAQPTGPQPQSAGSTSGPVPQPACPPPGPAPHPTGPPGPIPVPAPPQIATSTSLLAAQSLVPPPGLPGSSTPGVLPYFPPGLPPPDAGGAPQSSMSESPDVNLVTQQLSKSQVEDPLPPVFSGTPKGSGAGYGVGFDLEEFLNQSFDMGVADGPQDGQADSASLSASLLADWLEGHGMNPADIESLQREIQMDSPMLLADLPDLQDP
# [4] = growth inhibition, single agent or in combination, cell-based, chromothripsis tumors, cisplatin or BGB combos (AID 1671449); conditions: LFS_MB_P medulloblastoma cells;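 also: cells exposed for 96 hours; 0% = vehicle DMSO and 100% = killing by high DMSO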
# [5] = growth inhibition, single agent and combos, cell-based, chromothripsis tumors, cisplatin or BGB combos (AID 1671450); conditions: HDN33 neuroblastoma cells, stronger effect = higher value;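 also: cells exposed to compound for four days; 0% = vehicle DMSO and 100% = cell killing by high DMSO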
# [6] = growth inhibition, single agents and combos, ICB984, cell-based, cisplatin or BGB combos, synergistic combos for chromothripsis tumors (AID 1671451; call rule not given here;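 also: cells exposed for 96 hours before readout; 0% = vehicle DMSO and 100% = killing by high DMSO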); conditions: ICB984 medulloblastoma cells, drug combinations, stronger effect = higher value
# [7] = growth inhibition, single agents and combos, LFS_MB_1R, cell-based, cisplatin or BGB combos, synergistic combos for chromothripsis tumors (AID 1671452); conditions: LFS_MB_1R medulloblastoma cells, stronger effect = higher value;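 also: cells exposed for 96 hours before readout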
# [8] = growth inhibition, single agents and combos, HTB85, cell-based, BGB or cisplatin IC20 combos, synergistic combos for chromothripsis tumors (AID 1671453); conditions: HTB85 osteosarcoma cells, drug combinations, stronger effect = higher value;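 also: cells exposed for 96 hours before readout; 0% = vehicle DMSO and 100% = high DMSO killing control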
# [9] = growth inhibition, single agents and combos, CRL2098, cell-based, BGB or cisplatin IC20 combos, synergistic combos for chromothripsis tumors (AID 1671454); conditions: CRL2098 osteosarcoma cells, drug combinations, stronger effect = higher value;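 also: cells exposed for 96 h before readout; 0% = vehicle DMSO and 100% = killing by high DMSO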
# [10] = growth inhibition, single agents and combos, HD-MB03, cell-based, BGB or cisplatin IC20 combos, synergistic combos for chromothripsis tumors (AID 1671455; in the data active = inhibition above about 83%;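 also: 0% = vehicle DMSO and 100% = high DMSO as cytotoxic control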); conditions: HD-MB03 medulloblastoma cells, stronger effect = higher value
# [11] = growth inhibition, single agents and combos, UWB1.289, cell-based, BGB or cisplatin combos, synergistic combos for chromothripsis tumors (AID 1671456); conditions: UWB1.289 ovarian carcinoma cells, stronger effect = higher value;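 also: cells exposed to compound for four days; 0% = vehicle DMSO and 100% = killing by high DMSO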
# [12] = growth inhibition, single agents and combos, LFS_MB_2R, cell-based, cisplatin combos, synergistic combos for chromothripsis tumors (AID 1671457); conditions: LFS_MB_2R medulloblastoma cells, stronger effect = higher value;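 also: cells exposed to compound for four days before readout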
# [13] = growth inhibition, MDA-MB-436, cell-based, BGB or cisplatin combos, synergistic combos for chromothripsis tumors (AID 1671458; call rule not given here;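 also: cells exposed for 96 hours; 0% = vehicle DMSO and 100% = killing by high DMSO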); conditions: MDA-MB-436 breast carcinoma growth inhibition, drug combinations, stronger effect = higher value
# [14] = UWB1.289_BRCA1 ovarian cancer growth, cell-based, BGB or cisplatin combinations (AID 1671459); conditions: UWB1.289 BRCA1 ovarian carcinoma, drug combinations, stronger effect = higher value
# [15] = drug combination toxicity in non-malignant astrocytes – cell-based, BGB or cisplatin IC20 combos, cytotoxicity control for chromothriptic childhood tumor combination screen (AID 1671460); conditions: Human astrocytes, viability inhibition, drug combinations, at 0.5 µM, stronger effect = higher value;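 also: cells exposed to compounds for 96 hours before viability readout; 0% = vehicle and 100% = killing control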
# [16] = BT084 cell growth, single and combined drugs, ICGC_MB145, cisplatin and BGB IC40 combos (AID 1671461); conditions: BT084 medulloblastoma cells, drug combinations, stronger effect = higher value;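 also: cells exposed to drugs for 96 hours; 0% = vehicle DMSO and 100% = high DMSO full killing control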
# [17] = RCMB18 cell growth, single agent and combined, cisplatin and BGB IC40 combos (AID 1671462); conditions: RCMB18 medulloblastoma cells, stronger effect = higher value;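 also: cells exposed to compound for four days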
# [18] = CRL1545 cell growth, single agent and combined, cisplatin and BGB IC20 combos (AID 1671464); conditions: CRL1545 osteosarcoma cells, stronger effect = higher value;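 also: cells exposed to compound for 96 hours before readout; 0% = vehicle DMSO and 100% = high DMSO killing control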
# [19] = measured here: combination with BGB IC40, at 0.05 µM
# [20] = measured here: with BGB IC20 combination, at 0.5 µM
# [21] = measured here: with cisplatin IC20 combination, at 0.5 µM
# [22] = measured here: combination with cisplatin, at 0.5 µM
# [23] = measured here: combination with cisplatin, at 5 µM
structure (smiles),measurement,setting,value
CCCCCN(CCCCC)C(=O)C(CCC(=O)O)NC(=O)c1ccc(Cl)c(Cl)c1 (configuration not stated),remaining NAD,[1],10 nM (inactive)
same,z-score,[2],2.69 (active) and 0.255 (inactive)
C[C@H]1O[C@@H](n2cc(F)c(=O)[nH]c2=O)[C@H](O)[C@@H]1O,remaining NAD,[1],10 nM (inactive)
same,z-score,[2],0.64 (inactive) and -0.08 (inactive)
Cc1cnc(C(=O)O)c[n+]1[O-],remaining NAD,[1],10 nM (inactive)
same,z-score,[2],0.95 (inactive)
CCc1c2c(nc3ccc(OC(=O)N4CCC(N5CCCCC5)CC4)cc13)-c1cc3c(c(=O)n1C2)COC(=O)[C@]3(O)CC,remaining NAD,[1],10 nM (inactive)
same,z-score,[2],-1.4 (inactive) and -0.58 (inactive)
COc1cc(C(=O)OCCCN2CCCN(CCCOC(=O)c3cc(OC)c(OC)c(OC)c3)CC2)cc(OC)c1OC,remaining NAD,[1],10 nM (inactive)
same,z-score,[2],-0.89 (inactive) and 0.995 (inactive) and -0.26 (inactive)
NC(Cc1ccc(Cl)cc1)C(=O)O (configuration not stated),remaining NAD,[1],10 nM (inactive)
same,z-score,[2],0.25 (inactive)
S=P(N1CC1)(N1CC1)N1CC1,remaining NAD,[1],10 nM (inactive)
same,luciferase signal,[3],40 AU (inactive)
same,inhibition,"[4]; at 0.5 µM, stronger effect = higher value",-23.2% (inactive) and -26.3% (inactive)
same,inhibition,"[4]; measured here: combination with BGB IC20, at 0.005 µM",4.28% and -9.96%
same,inhibition,"[4]; measured here: combination with BGB IC40, at 0.005 µM",-18.6% and -23.3%
same,inhibition,[4]; [19],-9.26% and -20.5%
same,inhibition,"[4]; measured here: combination with cisplatin, at 0.5 µM, stronger effect = higher value",-29.9% and -42.7%
same,inhibition,"[4]; measured here: combination with cisplatin, at 5 µM, stronger effect = higher value",-29% and -10.5%
same,inhibition,"[5]; BGB combo, at 5 µM",10.9% and 17%
same,inhibition,[5]; at 0.5 µM,-22.8% (inactive) and -4.61% (inactive)
same,inhibition,"[5]; cisplatin combo, at 5 µM",-33.8% and -6.48%
same,inhibition,[5]; [20],-8.9% and -5.09%
same,inhibition,[5]; [21],-36% and 8.65%
same,inhibition,"[5]; single agent, at 5 µM",-17.8% and -15.5%
same,inhibition,"[6]; BGB IC20 combo, at 0.005 µM",-28.8% and -30.2%
same,inhibition,"[6]; BGB IC40 combo, at 0.005 µM",-42.6% and -1.02%
same,inhibition,"[6]; BGB IC40 combo, at 0.05 µM",-71.3% and -1.28%
same,inhibition,[6]; at 0.5 µM,-28.5% (inactive) and -18.4% (inactive)
same,inhibition,"[6]; cisplatin combo, at 0.05 µM",-78.1% and -1.28%
same,inhibition,"[6]; cisplatin combo, at 0.5 µM",-36.2% and -27%
same,inhibition,"[6]; cisplatin combo, at 5 µM",-39.5% and -6.98%
same,inhibition,"[6]; measured here: 5 uM single agent, at 5 µM",-8.68% and -10.4%
same,inhibition,[7]; at 0.5 µM,-9.66% (inactive) and -3.23% (inactive)
same,inhibition,[7]; [19],-28.2% and 8.25%
same,inhibition,[7]; [22],-26.8% and 11.1%
same,inhibition,[7]; [23],-75% and -8.13%
same,inhibition,[8]; at 0.5 µM,-27.7% (inactive) and -19.6% (inactive)
same,inhibition,"[8]; measured here: with BGB IC20, at 0.5 µM",-28% and -46.5%
same,inhibition,"[8]; measured here: with BGB IC20, at 5 µM",12.6% and 4.5%
same,inhibition,"[8]; measured here: with cisplatin IC20, at 0.5 µM",-41.1% and -12.7%
same,inhibition,"[8]; measured here: with cisplatin IC20, at 5 µM",-24.2% and -0.841%
same,inhibition,"[8]; single agent, at 5 µM",-13.2% and -18.3%
same,inhibition,[9]; at 0.5 µM,-50.3% (inactive) and -34.6% (inactive)
same,inhibition,"[9]; measured here: combination with BGB at IC20, at 0.5 µM",-22.9% and -20.1%
same,inhibition,"[9]; measured here: combination with cisplatin at IC20, at 0.5 µM",-36.2% and -49.4%
same,inhibition,[10]; at 0.5 µM,-12.6% (inactive) and -4.94% (inactive)
same,inhibition,"[10]; measured here: combo with BGB at IC20, at 0.5 µM",-12.8% and -2.1%
same,inhibition,"[10]; measured here: combo with cisplatin at IC20, at 0.5 µM",-11.1% and -9.72%
same,inhibition,[11]; at 0.5 µM,-18.2% (inactive) and 3.65% (inactive)
same,inhibition,"[11]; measured here: inhibition with BGB combination, at 0.05 µM",-11.2% and -17.2%
same,inhibition,"[11]; measured here: inhibition with cisplatin combination, at 0.05 µM",-30.7% and -4.4%
same,inhibition,[12]; at 0.5 µM,-6.41% (inactive) and -22.2% (inactive)
same,inhibition,[12]; [22],-11.5% and -15%
same,inhibition,[12]; [23],6.16% and -16.8%
same,inhibition,[13]; at 0.5 µM,3.12% (inactive) and -15.6% (inactive)
same,inhibition,"[13]; measured here: BGB combination, at 0.5 µM",5.95% and -18.7%
same,inhibition,"[13]; measured here: BGB combination, at 5 µM",29.4% and 17.8%
same,inhibition,"[13]; measured here: cisplatin combination, at 0.5 µM",-1.16% and -30.9%
same,inhibition,"[13]; measured here: cisplatin combination, at 5 µM",28.2% and 9.67%
same,inhibition,"[14]; BGB combination, concentration series, at 5 µM",4.52% and 17.6%
same,inhibition,[14]; at 0.5 µM,-8.8% (inactive) and -2.14% (inactive)
same,inhibition,"[14]; cisplatin combination, concentration series, at 5 µM",2.09% and 16%
same,inhibition,[15],-9.07% (inactive) and -1.79% (inactive)
same,inhibition,[15]; measured here: combo with BGB IC20,3.46% and -2.7%
same,inhibition,[15]; measured here: combo with cisplatin IC20,-14.4% and -11.6%
same,inhibition,[16]; at 0.5 µM,0.706% (inactive) and -3.22% (inactive)
same,inhibition,"[16]; cisplatin combination, at 0.5 µM",-14.4% and 6.01%
same,inhibition,"[16]; cisplatin combination, at 5 µM",-20% and -51.6%
same,inhibition,"[16]; measured here: BGB IC40 combination 0.05 uM, at 0.05 µM",-8.78% and -15.6%
same,inhibition,"[16]; single agent, at 5 µM",-22.6% and -19.6%
same,inhibition,[17]; at 0.5 µM,-6.9% (inactive) and -9.28% (inactive)
same,inhibition,"[17]; cisplatin combo, at 5 µM",-6.08% and -6.23%
same,inhibition,"[17]; measured here: BGB IC40 combination, at 0.05 µM",-9.84% and -6.48%
same,inhibition,[17]; [22],-21.1% and 0.266%
same,inhibition,"[17]; single agent, at 5 µM",-45.9% and -29.6%
same,inhibition,[18]; at 0.5 µM,-18.6% (inactive) and -31% (inactive)
same,inhibition,[18]; [20],7.82% and -2.28%
same,inhibition,[18]; [21],-31.7% and -45.4%
same,inhibition,"[18]; single agent, at 0.05 µM",-43.5% and 4.65%
same,inhibition,"[18]; single agent, at 5 µM",-38.5% and 10.3%
